HCV inh: inhibitors of hepatitis C virus infection. Huh7.5.1 HCVcc-Cre infection, luciferase reporter, 44 h. Potency, µM (doses to about 41.8 µM), for the others: top-dose activity change, negative = inhibition, actives largely listed as inhibitors. 340,000 tested, 3.4% active; further: potency means the concentration at half of the fitted maximal effect; on the % scale 0 is the no-effect control and ±100 the full control effect
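After 44 h co-culture of compound, cells and HCVcc-Cre (~0.5 moi), substrate is added for 15 min at room temperature and luciferase measured over 15 sec. Cells were seeded at 1,000/well and pre-cultured 4 h.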
Pf growth 96h: inhibits malaria parasite growth, 96 h. AID 504834. P. falciparum luciferase reporter growth, 96 h. Potency, µM (highest dose often 28.7 µM), inactives show at the highest dose activity change, negative = inhibition, usual class: inhibitors. 320,000 tested, 6.9% active; further: potency means the concentration at half of the fitted maximal effect; on the % scale 0 is the no-effect control and ±100 the full control effect
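Luminescence readout: decreased luciferase signal marks inhibited growth of reporter-expressing P. falciparum in infected red cells (2% hematocrit, 0.05% parasitemia final), exposed to compound two generations (96 h, 37 C, 5% CO2).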
CHX counter: counter-screen hit for Shiga toxin inhibitors, cycloheximide; cell reporter, cycloheximide protein synthesis inhibition counterscreen; max response, %; 300,000 tested, 12% active; in the data active means max response mostly above about 13%, no sharp cut-off; inactive means mostly below about 14%; further: read at 38.3 µM for the half of the compounds with a filed dose; 0% is about no effect
AMA1 RON2 block: disrupts binding of P. falciparum AMA1 to RON2; AlphaScreen AMA1-biotinylated RON2 peptide binding; Potency, µM (highest dose often 58.2 µM), for inactives: top-dose activity change, negative = inhibition, most hits filed as inhibitors; 360,000 tested, 0.2% active;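 further: potency means the concentration at half of the fitted maximal effect; 0% = vehicle wells and -100% = peptide control; nearly all actives have a fitted effect of over 45% in size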
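AMA1 (3D7) with his tag at 25 nM final met compounds first, then biotinylated RON2 peptide at 25 nM; detection used donor plus acceptor beads, 10 µg/mL apiece, read by AlphaScreen after 30 min at room temperature.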
Pf growth 48h: inhibits P. falciparum growth in the first generation, 48 h; P. falciparum luciferase growth in erythrocytes, 48 h; Potency, µM (titrated, usually from 28.7 µM), for inactives: at the top dose activity change, negative = inhibition, most hits filed as inhibitors; 310,000 tested, 5.9% active; AID 504832; further: potency means the concentration at half of the fitted maximal effect; on the % scale 0 is the no-effect control and ±100 the full control effect
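Luciferase-expressing P. falciparum in infected erythrocytes (2% hematocrit, 0.1% parasitemia final) in RPMI 1640/0.5% Albumax were exposed to compound for 48 hours at 37 C, 5% CO2; growth read as luminescence.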
Shiga inhibitor: Shiga toxin inhibition. Vero cells, Shiga toxin protein synthesis inhibition reporter. 290,000 tested, 9.2% active. inhibition, % at 38.7 µM; in the data active means inhibition mostly above about 28%, no sharp cut-off; inactive means mostly below about 43%; further: 0% is about no effect
Numbers without * were called inactive. Most compounds without a hit are left out; they make up all but 21% or so of the library. Unless noted, the call rests on the fitted dose curve; in most records, active means well fitted curve in the direction sought with a large enough effect; inconclusive means small, poorly fitted or top-dose-only effect, or another doubt; inactive means no such curve, though single readings can be large; an effect the other way counts as inactive or inconclusive.

`O=C(CSc1nnc(NC(=O)c2ccccc2F)s1)Nc1ccccc1F` gave HCV inh -5%, Pf growth 96h 21%, CHX counter 35*, AMA1 RON2 block -7%, Pf growth 48h 53% and Shiga inhibitor 70*.
`O=C(NC1CCCCC1)c1cccnc1Sc1ccccc1` gave HCV inh 10%, Pf growth 96h 28%, CHX counter -7, AMA1 RON2 block -1%, Pf growth 48h 17% and Shiga inhibitor -5.
Cc1ccc(NNC(=O)Nc2ccc(Cl)cc2)nn1 was read as HCV inh 14%, Pf growth 96h 27%, CHX counter 1, AMA1 RON2 block 38%, Pf growth 48h 33% and Shiga inhibitor -10.
Cc1cc(C)nc(Nc2n[nH]c(-c3ccccc3Br)n2)n1 was read as HCV inh -15%, CHX counter 48*, AMA1 RON2 block 16%, Pf growth 48h 33% and Shiga inhibitor 110*.
CCCc1ccc(OC(=O)c2ccc(O)cc2Cl)cc1 was read as HCV inh 4%, Pf growth 96h 24%, CHX counter 40*, AMA1 RON2 block 26%, Pf growth 48h 255% and Shiga inhibitor 96*.
Cc1csc(CNC(=O)CC2C(=O)NCCN2Cc2ccc(F)cc2Cl)n1 (stereo not drawn) was read as HCV inh 19%, Pf growth 96h -2%, CHX counter -2, AMA1 RON2 block 41%, Pf growth 48h 2% and Shiga inhibitor -3.
CC(=O)C(C(c1ccccc1)N1CCCc2ccccc21)N1CCOCC1 (stereo not drawn) was read as HCV inh 7% and AMA1 RON2 block -10%.
`CC1(C)CC(=O)C(C(O)c2ccccc2)C(C)(C)N1` (stereo not drawn) gave HCV inh -1%, Pf growth 96h 19%, CHX counter 1, AMA1 RON2 block 4%, Pf growth 48h 17% and Shiga inhibitor -18.
O=C(Nc1ccc(-c2nc3ccccc3s2)cc1)C1=COCCO1 was read as HCV inh 6%, Pf growth 96h 61%, CHX counter 40*, AMA1 RON2 block -10%, Pf growth 48h -36% and Shiga inhibitor 56*.
For COc1ccc([N+](=O)[O-])cc1/C=N/NC(=O)Cc1ccccc1 the results were HCV inh inconclusive, Pf growth 96h 8%, CHX counter 6, AMA1 RON2 block 86%, Pf growth 48h 25% and Shiga inhibitor -20.
For CN1CCn2cnc(C(=O)Nc3ccc(CNC(=O)OC(C)(C)C)cc3)c2C1=O the results were AMA1 RON2 block -6%.
`O=C(COC(=O)/C=C/c1ccc2c(c1)OCO2)Nc1ccccc1` gave HCV inh -21%, Pf growth 96h 14%, CHX counter 40*, AMA1 RON2 block 0%, Pf growth 48h 25% and Shiga inhibitor 93*.
Cc1cc(NC(=O)c2cccc(Br)c2)n[nH]1 was read as HCV inh 13%, Pf growth 96h 202%, AMA1 RON2 block 2% and Pf growth 48h 62%.
`COc1ccc(CNC(=S)Nc2ccccc2F)cc1` gave HCV inh -9%, Pf growth 96h 20%, CHX counter 8, AMA1 RON2 block -1%, Pf growth 48h 10% and Shiga inhibitor 16.
For O=C(OCc1ccccc1)N1CCC2CC1c1cc(N3CCN(S(=O)(=O)c4cccc5ccccc45)CC3)ccc12 (stereo not drawn) the results were AMA1 RON2 block -4%.
COc1ccccc1C1=NOC(CN2C(=O)c3ccccc3S2(=O)=O)C1 (stereo not drawn) was read as HCV inh -3%, Pf growth 96h 11%, CHX counter 53*, AMA1 RON2 block 8%, Pf growth 48h 39% and Shiga inhibitor 146*.
For Cn1nccc1C(=O)Nc1sc2c(c1C(N)=O)CCCC2 the results were HCV inh -21%, Pf growth 96h 2%, CHX counter 31*, AMA1 RON2 block 11%, Pf growth 48h 31% and Shiga inhibitor 58*.
For c1ccc2c(CCN3CCCCC3)c[nH]c2c1 the results were AMA1 RON2 block 0%.
For CS(=O)(=O)N(CCC#N)Cc1ccc(/C=C2\C(=O)Nc3ccccc32)o1 the results were HCV inh 10%, Pf growth 96h inconclusive, CHX counter 8, AMA1 RON2 block 4%, Pf growth 48h inconclusive and Shiga inhibitor -13.
Screening Cc1ccc(C)c(S(=O)(=O)N2CCCC2CNC(=O)C(=O)NCc2ccco2)c1 (stereo not drawn) returned HCV inh 0%, Pf growth 96h 0%, AMA1 RON2 block -2% and Pf growth 48h inconclusive.
For Cc1ccccc1C(=O)NC(C(=O)Nc1nc2c(s1)CCCC2)C(C)C (stereo not drawn) the results were HCV inh -1%, Pf growth 96h 4.7µM*, CHX counter 17*, AMA1 RON2 block 10%, Pf growth 48h inconclusive and Shiga inhibitor 31*.
COc1cc(SC)ccc1C(=O)NCCc1ccccc1 was read as HCV inh -15%, Pf growth 96h 55%, CHX counter 49*, AMA1 RON2 block -15%, Pf growth 48h 133% and Shiga inhibitor 74*.
`COc1ccc(C[C@H]2CN3C(=NC[C@@H]3Cc3ccccc3)N2CCNC(=O)c2ccc(C)c(Br)c2)cc1` gave HCV inh inconclusive, Pf growth 96h 5.2µM*, CHX counter -1, AMA1 RON2 block -16%, Pf growth 48h inconclusive and Shiga inhibitor -10.
For C=CCn1c(SCc2nc3c(c(=O)[nH]c(=O)n3CCCC)n2CCC)nnc1-c1ccccc1 the results were HCV inh 2%, CHX counter -2, AMA1 RON2 block 1%, Pf growth 48h 8.3µM* and Shiga inhibitor 4.
CC(C)(CO)NCc1ccccc1OCC(=O)Nc1ccccc1 was read as HCV inh -30%, CHX counter 24*, AMA1 RON2 block -6%, Pf growth 48h 4% and Shiga inhibitor 64.
For O=C(NCC1CCCO1)c1c(O)nc2sccn2c1=O (stereo not drawn) the results were HCV inh 6%, Pf growth 96h -5%, AMA1 RON2 block 18% and Pf growth 48h 0%.
CN(C1CCCCC1)S(=O)(=O)c1ccc2c(c1)c(=O)c(C(=O)O)cn2C was read as AMA1 RON2 block 5%.
CCCSCCCNC(=O)CN1C(=O)COc2ccc(S(=O)(=O)N3CCCC3)cc21 was read as HCV inh 2%, Pf growth 96h inconclusive, CHX counter 8, AMA1 RON2 block -3%, Pf growth 48h -1% and Shiga inhibitor 7.
